Source: ChEMBL document CHEMBL4513146, “CO-ADD screening of Karazin Kharkiv National University (Ukraine) compounds”
Potency and affinity values are given separately.

What was measured:
[1] = tested on: Klebsiella pneumoniae; conditions: Concentration 32 ug.mL-1;; ASSAY_TEST Inhibition of Bacterial Growth; detection method Absorption (OD600); MEDIA CAMHB; plate type 384well; NBS; CORNING #3640; time 18 hr
[2] = tested on: Candida albicans; conditions: Concentration 32 ug.mL-1; ASSAY_TEST Inhibition of Fungal Growth; detection method Absorption (OD530)
[3] = tested on: Cryptococcus neoformans; conditions: Concentration 32 ug.mL-1; ASSAY_TEST Inhibition of Fungal Growth; detection method Resazurin; Absorption (OD600-OD570); plate type 384well; NBS; CORNING #3640

Structure (SMILES)	Inhibition [1]	Inhibition [2]	Inhibition [3]
COc1ccc(Cl)cc1NC(=O)CSc1nnc2c(=O)n(-c3ccc(C)c(C)c3)ccn12	15.8%	0.63%	-9.59%
O=C(Cn1nc2ccc(SC3CCCCC3)nn2c1=O)Nc1ccc2c(c1)CCC2	11.52%	2.83%	-22.07%
N#Cc1ccc(NC(=O)Cn2nc3c(Oc4ccccc4)nccn3c2=O)cc1	4.51%	0.35%	-7.22%
Cc1cc(C)cc(N(Cc2ccc(F)cc2)S(=O)(=O)c2cccn3c(C)nnc23)c1	-0.28%	0.42%	-5.4%
CCCCOc1ccc(-c2cc3c4nnc(SCC(=O)Nc5ccc(C)c(C)c5)n4ccn3n2)cc1	4.46%	-1.19%	-6.11%
N#Cc1cccc(NC(=O)Cn2nc3c4cc(-c5ccc(Cl)cc5)nn4ccn3c2=O)c1	3.5%	20.48%	-13.1%
COc1ccccc1-n1ccn2c(SCc3ccccc3Cl)nnc2c1=O	10.5%	2.3%	-11.71%
CCCCc1ccc(NC(=O)Cn2nc3c(N4CCSCC4)nc4ccccc4n3c2=O)cc1	15.26%	-0.87%	-24.44%
COc1ccccc1NC(=O)Cn1nc2c(SC3CCCCC3)nccn2c1=O	-0.89%	12.37%	-26.18%
Cc1cc(C)c(NC(=O)Cn2nc3c(N4CCCC(C)C4)nccn3c2=O)c(C)c1 (stereo not given)	-3.43%	-1.23%	-2.74%
